Experiment [1] concerns the target Lysosomal acid glucosylceramidase (Homo sapiens) (UniProt P04062). Briefly: Glucocerebrosidase-p2 (AID 348; in the data active means potency below about 10 µM; further: potency means the concentration at half of the fitted maximal effect). As to conditions: purified GBA, blue fluorogenic substrate, 40 min. The gist of the method:
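Normal human glucocerebrosidase (0.2 nM) with blue fluorogenic substrate (80 uM final) in citrate/phosphate pH 5.9 with 10mM sodium taurocholate, 0.01% tween-20; 40 min RT, NaOH/glycine stop; fluorescence Ex 365/Em 440; AC50 from a titration from 0.6 nM upwards.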

The nature of experiment [2]: AP1 Signaling Pathway (AID 357; active means well fitted curve in either direction with a large enough effect, not every such curve was filed as active;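 further: ME-180 reporter cells stimulated with EGF at its EC50 level; on the % scale 0 is the no-effect control and ±100 the full control effect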). As to conditions: ME-180 AP-1-bla reporter, EGF-induced, beta-lactamase ratio, 5 h; at 7.69 µM (top of the series) unless noted. The gist of the method:
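AP-1-bla ME-180 cells, Opti-MEM + 0.5% dialyzed FBS, plated overnight 37 °C. Cpd titration + EC50 EGF, 5 h 37 °C. CCF4 2.5 h RT; ex 405, em 460/530 ratio → %activity, AC50.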

For experiment [3], the target named is Cytochrome P450 1A2 (Homo sapiens) (UniProt P05177). Put plainly: p450-cyp1a2 (AID 410; calls by dose curve; further: potency means the concentration at half of the fitted maximal effect). As to conditions: recombinant CYP1A2, luciferin-ME demethylation, luminescence; series mostly up to 57 µM. The procedure, abridged: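 20nM CYP1A2, 100uM Luciferin-ME (=Km), 100mM KPO4; cpd 10 min RT; +NADPH regen, 60 min RT; stop/detect 20 min; luminescence. Normalized to furafylline 57 uM = full inhibition.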
Cytochrome P450 1A2 (Homo sapiens), sequence (P05177 whole entry, looked up): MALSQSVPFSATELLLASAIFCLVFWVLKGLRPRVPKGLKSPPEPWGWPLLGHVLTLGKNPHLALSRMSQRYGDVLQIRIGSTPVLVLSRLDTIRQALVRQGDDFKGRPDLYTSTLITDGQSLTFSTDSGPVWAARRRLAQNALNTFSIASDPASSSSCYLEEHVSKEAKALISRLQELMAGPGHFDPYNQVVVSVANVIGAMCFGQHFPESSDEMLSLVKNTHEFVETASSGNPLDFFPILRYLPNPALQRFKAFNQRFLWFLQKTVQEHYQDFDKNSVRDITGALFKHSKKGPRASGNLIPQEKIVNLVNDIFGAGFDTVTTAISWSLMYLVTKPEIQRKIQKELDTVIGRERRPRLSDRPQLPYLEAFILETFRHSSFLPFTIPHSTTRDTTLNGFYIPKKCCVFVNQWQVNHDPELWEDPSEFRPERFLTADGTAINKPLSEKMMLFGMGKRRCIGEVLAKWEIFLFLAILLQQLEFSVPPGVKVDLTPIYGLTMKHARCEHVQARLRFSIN

Experiment [4] can be described thus: NFAT Signaling Pathway (AID 444; active means well fitted curve in either direction with a large enough effect, not every such curve was filed as active;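 further: carbachol stimulus at about its EC50 of 1 µM final; on the % scale 0 is the no-effect control and ±100 the full control effect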). The following applies: Jurkat NFAT-bla M1, carbachol, beta-lactamase ratio, 5 h; at 7.69 µM (top of the series) unless noted. The procedure, abridged:
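Jurkat cells with NFAT-driven β-lactamase reporter and co-expressed M1 receptor, stimulated with carbachol (final 1 uM, ~EC50), compound titration, 5 h at 37 °C. CCF4 loaded 1 h at RT; 460/530 nm ratio gave %activity and AC50.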

Experiment [5] can be described thus: Stat Signaling Pathway (AID 446; active means well fitted curve in either direction with a large enough effect, not every such curve was filed as active;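 further: ME-180 cervical cancer cells given 40 pM IL-6 alongside compound; SIE-controlled beta-lactamase reporter measured as 460/530 nm FRET emission ratio; on the % scale 0 is the no-effect control and ±100 the full control effect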). The following applies: ME-180 (cervical carcinoma) SIE beta-lactamase reporter, IL-6 stimulated, 5 h; at 7.69 µM (top of the series) unless noted. The gist of the method:
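Emission at 460 and 530 nm (excitation 405 nm) reports SIE-controlled beta-lactamase in ME-180 cells. Cells received compound with 40 pM IL-6 for 5 hrs at 37 C; data scaled between 300 pM IL-6 and 125 nM JAK-inhibitor controls.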

Experiment [6] addresses Glucocorticoid receptor (Homo sapiens) (UniProt P04150). Briefly: GR-GFP Redistribution (AID 450;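 active means compounds whose dose series gives a full or clear partial fitted curve of increased nuclear translocation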; further: potency means the concentration at half of the fitted maximal effect). The following applies: U2OS GR-GFP nuclear translocation, laser cytometry, 2 h.
The target is the same in experiment [7]. Put plainly: GR-EFC Redistribution (AID 451; calls by dose curve; further: potency means the concentration at half of the fitted maximal effect). The following applies: CHO-K1 GR-EFC translocation, beta-gal luminescence, 2 h. The gist of the method:
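CHO-K1 cells expressing nuclear EA and GR-ED fragments of b-gal; compounds titrated up to 46 uM final, 2 h at 37 C. GR nuclear translocation read as complemented b-gal luminescence after 1 h RT detection.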

In experiment [8] the target is Mitogen-activated protein kinase 10 (Mus musculus) (UniProt Q61831). Put plainly: JNK3 AlphaScreen Assay (AID 530; active means well fitted curve in either direction with a large enough effect, not every such curve was filed as active;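 further: kinase came from lysate of stimulated human HepG2 cells; signal reports phosphorylation of biotinylated GST-cJun 1-79 at Ser73 with 10 µM ATP; on the % scale 0 is the no-effect control and ±100 the full control effect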). As to conditions: JNK3 lysate, c-Jun phosphorylation; series mostly up to 57.1 µM. The gist of the method: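 HepG2 lysate (IL-1b/TNFa pre-activated) + biotin-GST-cJun 1-79 + anti-pSer73 cJun; cpd titration, 15 min RT; ATP 10 uM start; Tris pH 7.6, MgCl2, DTT, vanadate; beads in EDTA buffer; AlphaScreen.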
On the technique in general: Bead proximity is the source of the signal in Alpha formats.

Experiment [9] deals with 3',5'-cyclic-AMP phosphodiesterase 4B (Homo sapiens) (UniProt Q07343). Put plainly: qHTS Assay for Inhibitors of PDE-IV (AID 607; active means well fitted activation curve with a large enough effect in the main read-out, with a control signal flat, not every such curve was filed as active; further: % of control where 0% means no effect). As to conditions: HEK293 ACTOne CNG channel cells, membrane potential fluorescence; series mostly up to 22.9 µM. The gist of the method:
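The readout is membrane depolarisation from a cAMP-sensing CNG channel, detected with a potential dye at ex 535/em 590. Cells were HEK293-derived (endogenous PDE-IV) at 1000 cells/well, titrated up to 22.9 uM final.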

Experiment [10] can be described thus: qHTS Assay for Lipid Storage Modulators (AID 1519; calls by dose curve). The following applies: Drosophila S3 cells, BODIPY lipid droplet/cell ratio, laser cytometry, cells loaded with oleic acid; for activity change, negative = inhibition: at 57.5 µM (top of the series). The procedure, abridged: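 Cells seeded at 5,000 per well were treated with compounds over a concentration series and loaded with oleic acid (400 uM, as added). Lipid droplet fluorescence (488 nm excitation, 500-530 nm channel) was read by laser-scanning cytometry and normalized to 20 uM Triacsin C.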
(In general: Quantitative high-throughput screening tests each substance at several concentrations.)

Experiment [11] deals with Dual specificity protein kinase CLK4 (Homo sapiens) (UniProt Q9HAZ1). Briefly: qHTS Assay for Inhibitors of CDC-like Kinase 4 (Kinase-Glo Assay) (AID 1770). Further: nearly all actives have a fitted effect of over 65% in size. Further: potency means the concentration at half of the fitted maximal effect. The following applies: recombinant Clk4, Kinase-Glo ATP depletion luminescence; series mostly up to 66.7 µM. The gist of the method:
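Inhibition was judged from remaining ATP, measured by Ultra-Glo luciferase bioluminescence after Clk4 (25 nM) had acted on RS peptide at 1 uM ATP for 4.5 hours, room temperature.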

Experiment [12] shares this target. Briefly: qHTS Assay for Inhibitors of CDC-like Kinase 4 (ADP-Glo Assay) (AID 1771). Further: nearly all actives have a fitted effect of over 70% in size. Further: potency means the concentration at half of the fitted maximal effect. The following applies: recombinant CLK4, ADP-Glo luminescence; series mostly up to 80 µM. The procedure, abridged: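 25 nM Clk4, 100 uM RS peptide, 1 uM ATP (final); 2 mM MgCl2, 0.5 mM EGTA, 2.5 mM DTT, 0.01% Triton X-100; 1 hr RT. ADP-Glo readout: ATP depletion 45 min, conversion/luciferase 30 min, luminescence.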

Experiment [13] has as its target Ubiquitin carboxyl-terminal hydrolase 1 (Homo sapiens) (UniProt O94782). Put plainly: Inhibitors of USP1/UAF1: Pilot qHTS (AID 504865).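 Further: rhodamine fluorescence freed from ubiquitin-rhodamine substrate followed over time; top concentration of the series differs between compounds; on the % scale 0 is the no-effect control and ±100 the full control effect; nearly all actives have a fitted effect of over 35% in size.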 The following applies: purified USP1/UAF1, Ub-rhodamine cleavage fluorescence; series mostly up to 54.9 µM. The procedure, abridged:
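Kinetic fluorescence assay: 1nM USP1/UAF1, 15 min compound preincubation, then 150nM Ub-Rho; 480/540 nm.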

Experiment [14] deals with Cytochrome P450 3A4 (Homo sapiens) (UniProt P08684). Put plainly: qHTS Assay for Inhibitors and Substrates of Cytochrome P450 3A4 (AID 884). Further: potency means the concentration at half of the fitted maximal effect; nearly all actives have a fitted effect of over 50% in size. The following applies: recombinant CYP3A4, Luciferin-PPXE luminescence; series mostly up to 57.1 µM. The procedure, abridged: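 Luminescent readout of luciferin produced by CYP3A4 (20 nM) dealkylation of Luciferin-PPXE, 25 uM (its KM). NADPH-driven reaction ran 60 min at RT after 10 min compound preincubation; data scaled to 57 uM ketoconazole as 100% inhibition.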
Cytochrome P450 3A4 (Homo sapiens), sequence (P08684 whole entry, looked up): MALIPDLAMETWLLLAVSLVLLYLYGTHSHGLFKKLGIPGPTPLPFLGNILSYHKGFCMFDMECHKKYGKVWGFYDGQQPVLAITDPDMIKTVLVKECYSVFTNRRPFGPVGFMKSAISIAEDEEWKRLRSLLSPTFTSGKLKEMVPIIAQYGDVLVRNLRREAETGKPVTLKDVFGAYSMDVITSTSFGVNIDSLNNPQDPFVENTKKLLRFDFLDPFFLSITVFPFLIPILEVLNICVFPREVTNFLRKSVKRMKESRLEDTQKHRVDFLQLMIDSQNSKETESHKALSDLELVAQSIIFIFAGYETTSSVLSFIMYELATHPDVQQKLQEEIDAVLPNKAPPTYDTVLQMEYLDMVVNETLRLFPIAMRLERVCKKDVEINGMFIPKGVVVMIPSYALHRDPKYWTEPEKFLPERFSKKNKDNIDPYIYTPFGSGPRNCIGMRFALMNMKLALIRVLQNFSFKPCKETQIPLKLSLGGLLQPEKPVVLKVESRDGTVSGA

For experiment [15] the target is unchanged. Put plainly: qHTS Assay for Activators of Cytochrome P450 3A4 (AID 885). Further: nearly all actives have a fitted effect of over 65% in size. The following applies: recombinant CYP3A4, Luciferin-PPXE luminescence, 60 min; series mostly up to 57.1 µM. The gist of the method: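 Activators are scored by enhanced luminescence from CYP3A4 conversion of luciferin-PPXE (25uM, equal to KM) to luciferin, after 60 min at RT with an NADPH-regenerating system.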

For experiment [16], the target named is Dual specificity protein kinase CLK4 (Homo sapiens) (UniProt Q9HAZ1). Briefly: qHTS Assay for Inhibitors of CDC-like Kinase 4 (ADP-FP Assay) (AID 1795).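 Further: recombinant human CLK4 phosphorylating RS repeat peptide at 1 µM ATP; on the % scale 0 is the no-effect control and ±100 the full control effect; nearly all actives have a fitted effect of over 60% in size.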 As to conditions: Transcreener ADP fluorescence polarization; series mostly up to 50 µM. The procedure, abridged:
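Inhibition of ADP formation by 6.25 nM Clk4 is measured using 1 uM ATP and 100 uM RS repeat peptide over one hour. Produced ADP displaces a fluorescent tracer from antibody, lowering polarization.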

Experiment [17] concerns the target Cytochrome P450 2C19 (Homo sapiens) (UniProt P33261). Briefly: qHTS Assay for Inhibitors and Substrates of Cytochrome P450 2C19 (AID 899). Further: potency means the concentration at half of the fitted maximal effect; nearly all actives have a fitted effect of over 60% in size. The following applies: recombinant CYP2C19, luciferin-H EGE luminescence; series mostly up to 57.1 µM. The procedure, abridged:
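Luminescent read-out of luciferin formed from Luciferin-H EGE (10uM, equal to KM). Enzyme 5nM in 50mM KPO4; compound added, 10 min at 37C, then NADPH regenerating system for 60 min at 37C. Full inhibition defined by 57uM ketoconazole.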

Setting [18] is: measured here: cell count channel max response.
Where [19] appears, read: measured here: lipid channel max response.

Inconclusive results are not listed. The source made the active and inactive calls. Unless noted, the call rests on the fitted dose curve; in most records, active means well fitted curve in the direction sought with a large enough effect; inconclusive means small, poorly fitted or top-dose-only effect, or another doubt; inactive means no such curve, though single readings can be large; an effect the other way counts as inactive or inconclusive.

Glucocorticoid receptor (Homo sapiens), sequence (P04150 whole entry, looked up): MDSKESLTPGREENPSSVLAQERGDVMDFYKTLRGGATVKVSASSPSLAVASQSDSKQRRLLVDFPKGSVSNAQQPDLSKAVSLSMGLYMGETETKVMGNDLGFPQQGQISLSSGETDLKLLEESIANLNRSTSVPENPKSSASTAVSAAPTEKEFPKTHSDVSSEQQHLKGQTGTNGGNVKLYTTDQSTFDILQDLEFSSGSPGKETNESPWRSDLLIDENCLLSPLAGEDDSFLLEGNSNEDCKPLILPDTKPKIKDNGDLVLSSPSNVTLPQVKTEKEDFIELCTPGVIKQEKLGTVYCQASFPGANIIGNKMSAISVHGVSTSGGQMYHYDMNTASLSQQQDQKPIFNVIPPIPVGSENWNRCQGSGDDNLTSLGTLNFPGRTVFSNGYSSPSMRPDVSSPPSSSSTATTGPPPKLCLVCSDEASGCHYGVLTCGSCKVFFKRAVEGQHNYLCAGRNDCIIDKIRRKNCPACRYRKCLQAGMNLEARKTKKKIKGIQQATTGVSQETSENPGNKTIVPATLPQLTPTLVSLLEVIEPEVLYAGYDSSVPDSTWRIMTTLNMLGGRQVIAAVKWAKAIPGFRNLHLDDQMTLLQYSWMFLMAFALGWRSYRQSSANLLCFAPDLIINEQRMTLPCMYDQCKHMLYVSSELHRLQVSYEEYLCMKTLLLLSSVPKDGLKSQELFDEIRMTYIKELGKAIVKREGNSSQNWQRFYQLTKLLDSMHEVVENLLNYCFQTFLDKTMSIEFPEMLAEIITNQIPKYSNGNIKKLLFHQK
Lysosomal acid glucosylceramidase (Homo sapiens), sequence (P04062 whole entry, looked up): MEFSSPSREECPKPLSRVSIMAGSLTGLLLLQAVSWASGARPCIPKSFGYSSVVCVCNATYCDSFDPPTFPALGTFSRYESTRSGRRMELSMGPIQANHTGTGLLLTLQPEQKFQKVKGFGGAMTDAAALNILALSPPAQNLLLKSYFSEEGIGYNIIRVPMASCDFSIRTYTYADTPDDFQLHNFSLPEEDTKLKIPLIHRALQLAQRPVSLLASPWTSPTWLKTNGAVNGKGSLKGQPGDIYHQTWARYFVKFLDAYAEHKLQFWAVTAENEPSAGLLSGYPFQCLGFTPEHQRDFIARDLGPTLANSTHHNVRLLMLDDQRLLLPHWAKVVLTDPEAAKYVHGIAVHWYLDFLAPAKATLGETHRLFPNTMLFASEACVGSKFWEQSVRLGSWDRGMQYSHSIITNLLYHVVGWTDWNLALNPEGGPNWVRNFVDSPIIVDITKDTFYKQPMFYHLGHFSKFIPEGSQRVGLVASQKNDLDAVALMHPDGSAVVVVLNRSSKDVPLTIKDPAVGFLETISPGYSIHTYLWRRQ
3',5'-cyclic-AMP phosphodiesterase 4B (Homo sapiens), sequence (Q07343 whole entry, looked up): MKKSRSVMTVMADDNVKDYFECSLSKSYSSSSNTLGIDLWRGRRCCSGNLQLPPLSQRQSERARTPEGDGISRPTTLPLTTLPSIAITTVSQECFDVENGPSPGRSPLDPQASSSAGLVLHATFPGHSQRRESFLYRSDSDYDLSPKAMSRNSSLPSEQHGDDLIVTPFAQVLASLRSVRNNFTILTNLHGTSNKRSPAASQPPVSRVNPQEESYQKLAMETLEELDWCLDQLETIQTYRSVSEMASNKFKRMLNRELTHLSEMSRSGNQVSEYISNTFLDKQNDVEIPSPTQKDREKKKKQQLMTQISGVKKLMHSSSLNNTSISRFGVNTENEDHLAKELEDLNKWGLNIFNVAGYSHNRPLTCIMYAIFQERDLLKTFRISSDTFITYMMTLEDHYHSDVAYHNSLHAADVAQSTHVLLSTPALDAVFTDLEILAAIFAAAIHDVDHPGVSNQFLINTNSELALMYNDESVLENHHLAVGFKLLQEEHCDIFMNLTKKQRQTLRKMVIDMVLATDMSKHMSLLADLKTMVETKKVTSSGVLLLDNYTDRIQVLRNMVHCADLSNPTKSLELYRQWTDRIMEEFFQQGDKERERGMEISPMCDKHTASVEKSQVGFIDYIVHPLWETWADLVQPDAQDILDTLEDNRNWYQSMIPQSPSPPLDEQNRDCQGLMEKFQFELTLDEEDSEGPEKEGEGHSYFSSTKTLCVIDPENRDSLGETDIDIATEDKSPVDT
Ubiquitin carboxyl-terminal hydrolase 1 (Homo sapiens), sequence (O94782 whole entry, looked up): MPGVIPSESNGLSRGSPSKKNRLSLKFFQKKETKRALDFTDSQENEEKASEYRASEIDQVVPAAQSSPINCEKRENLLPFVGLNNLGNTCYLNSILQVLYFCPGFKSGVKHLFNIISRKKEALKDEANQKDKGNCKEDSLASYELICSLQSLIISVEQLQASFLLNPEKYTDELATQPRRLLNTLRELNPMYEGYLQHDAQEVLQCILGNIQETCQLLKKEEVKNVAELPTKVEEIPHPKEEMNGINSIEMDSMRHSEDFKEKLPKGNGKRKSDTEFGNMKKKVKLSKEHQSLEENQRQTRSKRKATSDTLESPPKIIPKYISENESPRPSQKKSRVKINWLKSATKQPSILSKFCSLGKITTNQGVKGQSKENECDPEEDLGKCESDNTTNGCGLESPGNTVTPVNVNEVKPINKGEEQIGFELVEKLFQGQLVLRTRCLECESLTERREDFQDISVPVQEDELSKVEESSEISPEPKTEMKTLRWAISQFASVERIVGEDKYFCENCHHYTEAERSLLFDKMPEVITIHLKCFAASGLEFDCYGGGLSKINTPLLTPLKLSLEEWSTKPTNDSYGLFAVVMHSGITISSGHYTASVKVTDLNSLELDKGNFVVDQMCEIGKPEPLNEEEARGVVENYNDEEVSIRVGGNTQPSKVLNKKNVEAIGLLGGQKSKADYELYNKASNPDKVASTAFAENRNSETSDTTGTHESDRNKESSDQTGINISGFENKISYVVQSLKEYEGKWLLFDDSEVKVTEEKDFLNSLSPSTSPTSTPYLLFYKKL
Dual specificity protein kinase CLK4 (Homo sapiens), sequence (Q9HAZ1 whole entry, looked up): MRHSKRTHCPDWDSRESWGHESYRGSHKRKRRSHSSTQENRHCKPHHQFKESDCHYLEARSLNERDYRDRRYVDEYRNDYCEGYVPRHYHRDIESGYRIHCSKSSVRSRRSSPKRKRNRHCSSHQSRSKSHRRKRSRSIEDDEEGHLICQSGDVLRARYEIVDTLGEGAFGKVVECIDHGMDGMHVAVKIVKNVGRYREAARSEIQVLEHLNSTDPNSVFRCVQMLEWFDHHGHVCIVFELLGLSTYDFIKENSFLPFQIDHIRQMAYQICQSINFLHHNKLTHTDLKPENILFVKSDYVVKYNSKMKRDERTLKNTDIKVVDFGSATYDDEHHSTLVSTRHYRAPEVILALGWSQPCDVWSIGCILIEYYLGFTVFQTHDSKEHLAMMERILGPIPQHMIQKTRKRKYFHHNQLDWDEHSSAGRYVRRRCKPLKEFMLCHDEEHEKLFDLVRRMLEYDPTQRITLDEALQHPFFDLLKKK
Cytochrome P450 2C19 (Homo sapiens), sequence (P33261 whole entry, looked up): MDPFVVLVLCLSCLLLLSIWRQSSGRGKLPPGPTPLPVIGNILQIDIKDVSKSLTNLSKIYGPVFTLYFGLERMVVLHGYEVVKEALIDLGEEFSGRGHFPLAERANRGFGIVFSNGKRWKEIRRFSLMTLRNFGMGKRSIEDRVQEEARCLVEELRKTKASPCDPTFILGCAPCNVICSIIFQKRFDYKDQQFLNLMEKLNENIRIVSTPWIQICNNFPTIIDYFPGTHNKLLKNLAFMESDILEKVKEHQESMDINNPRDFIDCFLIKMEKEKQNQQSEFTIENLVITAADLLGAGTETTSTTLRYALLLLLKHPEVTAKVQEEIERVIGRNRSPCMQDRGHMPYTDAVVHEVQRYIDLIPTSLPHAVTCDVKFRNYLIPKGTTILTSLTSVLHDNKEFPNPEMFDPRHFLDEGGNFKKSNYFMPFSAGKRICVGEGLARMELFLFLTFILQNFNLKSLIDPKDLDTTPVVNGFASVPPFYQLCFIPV

As to `COc1ccc(-c2nc3cnc(N4CCN(C)CC4)nc3n(C)c2=O)cc1`, the Potency in [1] was > 11.4 µM (inactive); in experiment [3], 25.1 µM (active); in [6], > 9.22 µM (inactive); in [7], > 46 µM (inactive). Besides, the activity change, negative = inhibition in experiment [2] is 14.5% (inactive); in experiment [4], 27.7% (inactive); in experiment [10], 1.83% (inactive). Further, the activity, negative = inhibition in experiment [5] is 26.5% (inactive). For the same compound, the Potency entry in experiment [8], in [9], in experiment [11], in [12] and in [13] was “inactive” throughout. Moreover, the max response in [10] (setting [18]) worked out at 6.37%; in experiment [10] (setting [19]) it was 3.68%.
With `COc1ccc(CNc2ncnc3ccc(-c4ccc(C(=O)N(C)C)cc4)cc23)c(OC)c1`, the Potency in [1] is > 11.4 µM (inactive); in experiment [6], > 46 µM (inactive); in experiment [7] it was > 46 µM (inactive); in [14], 2.51 µM (active). Also, the figures for the activity change, negative = inhibition in [2], in [4] and in [10] were -13.6% (inactive), 28.3% (inactive) and 1.13% (inactive), respectively. Further, the activity, negative = inhibition in [5] is -9.48% (inactive). For the same compound, the Potency result in experiment [8], in [15], in experiment [11], in experiment [16] and in experiment [13] was “inactive” each time. Moreover, the figures for the max response in [10] (setting [18]) and in [10] (setting [19]) were 11.2% and 9.92%, respectively.
As for `COc1ccccc1-c1cncnc1N1CCN(C)CC1`, the Potency in experiment [1] is > 11.4 µM (inactive); in [6] it was > 46 µM (inactive); in experiment [7] it was > 46 µM (inactive); in experiment [14], 2.51 µM (active). Also, the activity change, negative = inhibition in experiment [2] is 3.96% (inactive); in [4] it was -14.4% (inactive); in experiment [10] it was 3.21% (inactive). For the same compound, the activity, negative = inhibition in experiment [5] was 4.86% (inactive). For the same compound, the Potency entry in experiment [8], in experiment [9], in [15], in experiment [11] and in experiment [13] was “inactive” each time. Besides, the max response in experiment [10] (setting [18]) came out at 28%; in experiment [10] (setting [19]), 29.7%.
For the compound `CN1CCN(c2ncc3ncc(=O)n(-c4ccccc4)c3n2)CC1`, the Potency was > 11.4 µM (inactive) in experiment [1], 2.51 µM (active) in experiment [3], > 9.22 µM (inactive) in [6] and > 46 µM (inactive) in [7]. Further, the activity change, negative = inhibition in [4] was -18.4% (inactive); in experiment [10], 4.96% (inactive). The activity, negative = inhibition in [5] is -9.93% (inactive). Moreover, the Potency entry in experiment [8], in experiment [9], in [11], in [16] and in [13] was “inactive” in each case. Further, the max response worked out at 21.7% in experiment [10] (setting [18]) and 23.9% in experiment [10] (setting [19]).
On to `COCCNc1ncnc2ccc(-c3ccccc3C(F)(F)F)cc12`, for which the activity change, negative = inhibition is 15.6% (inactive) in experiment [2], 18.9% (inactive) in [4] and -1.49% (inactive) in experiment [10]. Further, the Potency in experiment [3] was 1.58 µM (active); in [7], > 46 µM (inactive); in [17], 6.31 µM (active); in experiment [11] it was 25.1 µM (active); in experiment [12], 31.6 µM (active). Further, the activity, negative = inhibition in [5] is -11.6% (inactive). Also, the Potency entry in experiment [8], in [15] and in experiment [13] was “inactive” in each case. Further, the max response is -4.06% in experiment [10] (setting [18]) and -5.73% in experiment [10] (setting [19]).
Turning to `COc1ccccc1-c1ccc2ncnc(NCCN3CCOCC3)c2c1`, the Potency was 15.8 µM (active) in experiment [3]; > 46 µM (inactive) in [6]; > 46 µM (inactive) in experiment [7]; 7.94 µM (active) in experiment [14]; 14.1 µM (active) in experiment [11]; 17.8 µM (active) in experiment [12]. The activity change, negative = inhibition in [4] was 5.89% (inactive); in experiment [10] it was -9.29% (inactive). Further, in experiment [5], the activity, negative = inhibition was -7.65% (inactive). Besides, the Potency entry in experiment [8], in [9], in [15] and in experiment [13] was “inactive” in each case. Also, the results for the max response in [10] (setting [18]) and in experiment [10] (setting [19]) were -4.88% and -15.2%, respectively.

The values above are taken from PubChem BioAssay (NCATS).
